Measured values taken from PubChem BioAssay AID2685 (National Center for Advancing Translational Sciences (NCATS), 2010).
In all, about 320,000 compounds went through this assay and about 2,100 (0.66%) were called active. Another 53% or so got no clear call; they are omitted. Calls come from the whole dose curve; as a rule, active = well fitted inhibition curve with a large enough effect in the signal ratio, with a control signal flat (not every such curve was filed as active); inconclusive = small, poorly fitted or top-dose-only effect, or effect the other way, or a change in a side signal; inactive = flat fitted curve, though single readings scatter; the % refers to the signal ratio. What follows is part of a selection rich in actives, with near analogues and random picks from the rest.

Experiment: qHTS Assay for Lipid Storage Modulators in Drosophila S3 Cells;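 for cell number change: cells counted by Cell Tracker Red CMTPX staining in the red channel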; for lipid storage change, negative = inhibition: % is set by controls: 0 for no effect and ±100 for the full control effect
Conditions: BODIPY lipid droplet fluorescence, 18-24 h, cells fed with added oleic acid; cell number change: measured here: cell count max response; series mostly up to 46.1 µM; lipid storage change, negative = inhibition: at the top concentration
Method in brief: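 Drosophila S3 cells loaded with oleic acid (400 uM, as added) and compounds at several concentrations; lipid droplets imaged by 488-nm laser-scanning cytometry, 500–530 nm intensity and object ratio to cell channel. Percent activity normalized to 20 uM Triacsin C.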
Potency is the fitted concentration of half-maximal effect.

Row | SMILES | lipid storage change, negative = inhibition | cell number change [%] | Potency | outcome
1 | CC(=O)N1C(=O)CC(C)N(C(C)=O)c2ccc([N+](=O)[O-])cc21 (stereo not drawn) | – | 1.88 | – | inactive
2 | Cc1ccc(NC(=O)Cn2c(=O)n(CCC(=O)NC3CCN(Cc4ccccc4)CC3)c(=O)c3ccccc32)cc1 | 0.946% (inactive) | 3.62 | – | –
3 | O=S(=O)(Cc1ccccc1)Nc1ccc(S(=O)(=O)N2CCCC2)cc1 | 12.9% (inactive) | -4.32 | – | –
4 | CCc1ccccc1NC(=S)N(CCN1CCCCC1)Cc1ccco1 | -1.49% (inactive) | 5.79 | – | –
5 | Cc1ccc(-n2c3c(c(=O)[nH]c2=O)C(C(F)(F)F)(C(F)(F)F)NC(=O)N3)cc1 | -27.1% (inactive) | 7.3 | – | –
6 | COc1ccc(CCN2C(=O)/C(=C\c3ccco3)SC2=S)cc1OC | -6.07% (inactive) | -20.3 | – | –
7 | Cc1ccccc1NS(=O)(=O)c1cc2c3c(c1)C(C)C(=O)N3CCC2 (stereo not drawn) | 23.9% (inactive) | – | – | –
8 | O=C(N/N=C/c1cccc([N+](=O)[O-])c1)c1ccc(Br)cc1 | -16.9% (inactive) | 0.144 | – | –
9 | Oc1cccc(CCC2CCCCN2Cc2cn[nH]c2-c2ccc3c(c2)OCO3)c1 (stereo not drawn) | 16.7% (inactive) | 7.37 | – | –
10 | CSc1nnc(-c2sc3cc(Cl)ccc3c2Cl)n1C | – | -10.5 | 23.1 µM (active) | –
11 | COc1ccc(C(C(=O)NC2CCCC2)N(Cc2cccnc2)C(=O)Cc2cccs2)cc1OC (stereo not drawn) | -9.53% (inactive) | 6.84 | – | –
12 | Cc1ccc(S(=O)(=O)N(CC(=O)NCCSc2ccccn2)c2cc(C)cc(C)c2)cc1 | – | -8.96 | – | inactive
13 | COC(=O)[C@H](CC(C)C)NC(=O)NC1CCCCC1C (stereo partly drawn) | – | -4.34 | 25.9 µM (active) | –
14 | COc1ccc(Cl)cc1NS(=O)(=O)c1cccc(C(=O)NCC(c2ccco2)N(C)C)c1 (stereo not drawn) | – | – | – | inactive [at 0.369 µM]
15 | Cn1c(/C=C/c2ccc(Br)cc2)c([N+](=O)[O-])c(=O)n(C)c1=O | – | -1.8 | 2.91 µM (active) | –
16 | Cc1ccc(/C=C2/SC(=S)N(CCC(=O)N3CCN(C)CC3)C2=O)cc1 | -5.28% (inactive) | 1.31 | – | –
17 | C=CCNC(=O)/C(C#N)=C\c1cc(Cl)c(OCC)c(OC)c1 | – | -28.8 | 14.6 µM (active) | –
18 | CCCn1nc(C(=O)N2CCc3ccccc3C2)c2ccccc2c1=O | 4.01% (inactive) | -8.58 | – | –
19 | CCOC(=O)N1CCN(S(=O)(=O)N2CCCC(C(=O)NCCc3ccc(OC)c(OC)c3)C2)CC1 (stereo not drawn) | -9.88% (inactive) | -20.2 | – | –
20 | O=C1CCC(C(=O)NCc2ccccc2)N1 (stereo not drawn) | -8.49% (inactive) | 7.41 | – | –
21 | Cc1c(Cc2ccccc2)c(=O)oc2cc(OCC(=O)N3CCC(C(N)=O)CC3)ccc12 | -27.3% (inactive) | 23.5 | – | –
22 | CCN(CC)CCCNC(=O)c1[nH]c(C)c(C(=O)NC2CCCCC2)c1C | – | -5.4 | 25.9 µM (active) | –
23 | CCOc1ccc(CCNC(=O)c2ccc(OCc3c(C)noc3C)cc2)cc1OCC | – | 14.1 | 11.6 µM (active) | –
24 | CC1=C(C)CC(C(=O)NNC(=O)c2csc(C)c2C)C(C(=O)O)C1 (stereo not drawn) | 5.9% (inactive) | -1.11 | – | –
25 | O=C(NC1(C(=O)NC2CCCCC2)CCCCC1)c1ccc2c(c1)OCO2 | -0.326% (inactive) | 4.66 | – | –
26 | Cc1cc[n+](C2=C([O-])c3ccccc3C(=O)/C2=N\S(=O)(=O)c2cccs2)cc1C | – | -25.5 | 8.2 µM (active) | –
27 | C=CCC(NCc1ccco1)c1ccc(OC)c(OC)c1 (stereo not drawn) | – | – | 23.1 µM (active) | –

Row | SMILES | lipid storage change, negative = inhibition | cell number change [%] | Potency | outcome
28 | CCOCCCn1c(=S)[nH]c2cc(C(=O)NCCc3ccccc3)ccc2c1=O | – | – | – | inactive
29 | CCOc1cc(S(=O)(=O)NCc2ccccc2)ccc1Br | 13.7% (inactive) | -16.8 | – | –
30 | COc1ccc2c(c1)c1nnc(SCC(=O)NC3CC3)nc1n2C | – | -8.55 | 1.46 µM (active) | –
31 | COc1cc(/C=C2\SC(=S)N(CCC(=O)Nc3ccccc3O)C2=O)cc(OC)c1OC | -14.3% (inactive) | – | – | –
32 | CC(=O)c1cccc(NC(=O)/C=C/c2ccc([N+](=O)[O-])s2)c1 | -0.322% (inactive) | -6.6 | – | –
33 | COc1ccccc1NC(=O)Cc1cccc2ccccc12 | -19.7% (inactive) | -14.6 | – | –
34 | Cc1cc(C)n2c(SCCO)nnc2n1 | 23.7% (inactive) | 8.77 | – | –
35 | Cc1cc(/C=N/N2CCN(C)CC2)c(C)n1-c1ccccc1F | – | – | – | inactive
36 | C1=C(CCNc2ncnc3nc[nH]c23)CCCC1 | – | -23.9 | 16.4 µM (active) | –
37 | CCCCCN=CC1=C(O)CC(c2ccccc2)CC1=O (stereo not drawn) | -7.93% (inactive) | -15.5 | – | –
38 | COc1cc(C=O)ccc1OC(=O)c1ccncc1 | 2.65% (inactive) | -18.5 | – | –
39 | CCCCCNC(=O)c1ccc2c(=O)n(CC3CCCO3)c(=S)[nH]c2c1 (stereo not drawn) | 3.35% (inactive) | 12.5 | – | –
40 | CSc1nc(-c2ccc(C)cc2)nc(C(Cl)Cl)n1 | 7.05% (inactive) | 10.6 | – | –
41 | CCOC(=O)c1ccc(NC(=O)c2nc[nH]c2C(=O)N[C@@H](CC(C)C)C(=O)OC(C)(C)C)cc1 | -1.73% (inactive) | -3.92 | – | –
42 | O=C(c1cccc([N+](=O)[O-])c1)N1CCN(c2cccc(Cl)c2)CC1 | 19.9% (inactive) | – | – | –
43 | CCCN(CCC)S(=O)(=O)c1nc2nc(C)cc(C)n2n1 | -0.0183% (inactive) | 8.75 | – | –
44 | CN(C)c1ccc(C=NCCC2(O)CCOC(C)(C)C2)cc1 (stereo not drawn) | 6.27% (inactive) | 2.42 | – | –
45 | CCn1c(=N)c(S(=O)(=O)c2ccc(C)cc2)cc2c(=O)n3ccccc3nc21 | 16.3% (inactive) | 11.4 | – | –
46 | CCOc1ccccc1C(=O)N1CCC(n2nnc3cc(C(F)(F)F)ccc32)CC1 | – | – | – | inactive
47 | CC(C)OP(=O)(OC(C)C)C(Nc1ccc(C(=O)O)cc1)c1ccccc1 (stereo not drawn) | -19.3% (inactive) | -10.6 | – | –
48 | Cc1cc(S(=O)(=O)N2CCN(CC(=O)NCCc3cccs3)CC2)ccc1Br | – | -0.491 | 6.51 µM (active) | –
49 | CCSc1nnc(NC(=O)c2nc(S(=O)(=O)Cc3ccc(F)cc3)ncc2Cl)s1 | – | -9.14 | – | inactive
50 | COC(=O)c1ccc(C23CC4(C2)[C@H](CN(CC2CCCCC2)[C@@H]4c2ccccc2)C3c2ccccc2)cc1 (stereo partly drawn) | – | 12.7 | – | inactive
51 | Cc1ccc(OCC(O)CN2CCN(c3ccccc3)CC2)cc1 (stereo not drawn) | 15.5% (inactive) | -26.7 | – | –
52 | COc1ccc(N(CC(=O)N2CCN(Cc3ccc4c(c3)OCO4)CC2)S(C)(=O)=O)cc1OC | 0.719% (inactive) | 14.4 | – | –
53 | O=C1/C(=C/c2cccs2)COc2ccccc21 | -5.09% (inactive) | -6.21 | – | –
